Rab9 promoter act – activators of Rab9 promoter. Huh7 Rab9 promoter-luciferase reporter, luminescence, 24 h. Potency, µM (highest dose often 9.22 µM), actives largely listed as activators. 2.8% of 320,000 active; note: nearly all actives have a fitted effect of over 60% in size
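Cells were plated at 1500 per well in reduced-serum medium with 10% FBS and left 2 h. Compound in DMSO was then added for 24 h at 37 °C. Reporter signal was read by luminescence after 10 min with luciferase detection reagent.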
SMN2 splice enh – increases expression of the SMN2 splice variant. HEK293 SMN2-luciferase splicing reporter, luminescence, 30-36 h. Potency, µM (series often up to 46.1 µM), most hits filed as activators. 2.8% of 210,000 active; note: nearly all actives have a fitted effect of over 55% in size
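HEK293 cells carry an SMN2 minigene-luciferase reporter in which exon 7 inclusion puts luciferase in frame. Cells were seeded at 2000 cells/well, attached for 10-12 hours, then exposed to compounds for 30-36 hours at 37C before ONE-Glo luminescence.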
ELG1 genotoxic – genotoxicity induction in ELG1-luciferase HEK293T cells; Potency, µM (titrated, usually from 46 µM), hits mostly activators; 1.3% of 330,000 active; HEK293T ELG1-luciferase reporter, luminescence, 16 h; note: nearly all actives have a fitted effect of over 60% in size
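ELG1-luciferase HEK293T cells, 2,000/well; compound pinned in; 16 hr, 37 °C, 5% CO2; ONE-Glo, 30 min RT; luminescence on CCD imager.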
ELG1 DNA repair – blocks ELG1-dependent DNA repair in HEK293T cells; HEK293T ELG1-luciferase reporter, luminescence, 16 h; DNA damage induced by 5-fluorouridine; 2.3% of 330,000 active; Potency, µM (highest dose often 46.1 µM), actives largely listed as inhibitors; AID 504467; note: nearly all actives have a fitted effect of over 55% in size
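Step one: seed 2,000 cells per well. Step two: pin-transfer compound or DMSO alongside 5-fluorouridine. Step three: incubate 16 hr, 37 °C, 5% CO2. Step four: add ONE-Glo, wait 30 min, read luminescence.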
NPC1 promoter act – activates the NPC1 promoter. Potency, µM (highest dose often 9.22 µM), most hits filed as activators. 2.4% of 320,000 active. Huh7 NPC1 promoter luciferase reporter, 24 h; note: nearly all actives have a fitted effect of over 60% in size
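Stably transfected Huh7 (NPC1 promoter→luciferase), 1500 cells/well in Opti-MEM + 10% FBS, 2 h settle, then compound 24 h at 37 °C. Luminescence after 10 min with Amplite reagent.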
FLuc counter – counter-screen for miR-21 project: firefly luciferase inhibitors or activators; P08659; purified FLuc, Km substrates, luminescence inhibition; Potency, µM (doses to about 57.5 µM), actives largely listed as inhibitors; 6.9% of 360,000 active; AID 588342; note: nearly all actives have a fitted effect of over 55% in size
Target sequence (P08659 whole entry, looked up): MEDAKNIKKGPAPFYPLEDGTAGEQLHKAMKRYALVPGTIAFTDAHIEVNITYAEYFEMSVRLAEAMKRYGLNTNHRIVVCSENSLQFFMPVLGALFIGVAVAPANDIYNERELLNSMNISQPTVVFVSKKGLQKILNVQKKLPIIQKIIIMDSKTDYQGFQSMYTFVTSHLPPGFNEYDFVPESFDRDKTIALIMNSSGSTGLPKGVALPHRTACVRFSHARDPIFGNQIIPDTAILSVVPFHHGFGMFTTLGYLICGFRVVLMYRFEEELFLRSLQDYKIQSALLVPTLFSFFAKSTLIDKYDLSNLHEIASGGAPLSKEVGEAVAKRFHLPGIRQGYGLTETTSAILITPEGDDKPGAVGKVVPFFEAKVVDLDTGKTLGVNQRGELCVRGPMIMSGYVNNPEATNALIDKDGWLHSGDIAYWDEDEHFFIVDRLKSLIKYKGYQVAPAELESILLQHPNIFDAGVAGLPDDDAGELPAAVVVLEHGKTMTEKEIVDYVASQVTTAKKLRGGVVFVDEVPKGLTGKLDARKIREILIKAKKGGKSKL
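Purified P. pyralis luciferase, 10 nM final, with Km-level 10 uM D-luciferin and 10 uM ATP in 50 mM Tris acetate pH 7.5, 10 mM Mg acetate, 0.01% Tween-20, 0.05% BSA; 6-point qHTS titration about 60 µM downward; luminescence read.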
Numbers stand for hits; i = inactive; ? = inconclusive; nt = no result shown. Rows were chosen to be rich in hits. Some 9.2% of all compounds tested hit in one or more screens of this group. Calls come from the whole dose curve; as a rule, active = well fitted curve in the direction sought with a large enough effect; inconclusive = small, poorly fitted or top-dose-only effect, or another doubt; inactive = no such curve, though single readings can be large; an effect the other way counts as inactive or inconclusive.

SMILES | Rab9 promoter act | SMN2 splice enh | ELG1 genotoxic | ELG1 DNA repair | NPC1 promoter act | FLuc counter
N#CCc1nc(CSc2nc3ccccc3s2)cs1 | ? | i | 18µM | ? | i | ?
COc1ccc(Br)cc1CNC(=O)c1cc2ccccn2n1 | nt | nt | nt | nt | nt | i
Cc1nn(C(=O)c2cccc([N+](=O)[O-])c2C)c(C)c1S(=O)(=O)N1CCCCCC1 | nt | nt | nt | nt | nt | i
C#CCn1c(/C=C/c2ccc(Cl)cc2)nc2ccccc21 | nt | 2.5µM | nt | nt | nt | 0.19µM
CCOc1ccc(-c2csc(/C(C#N)=C\c3ccc(O)c([N+](=O)[O-])c3)n2)cc1 | i | i | i | 13µM | i | 4.26µM
CCCSC1=N/C(=C\C=C\c2ccco2)C(=O)S1 | i | i | i | i | i | 11µM
CCC(C)c1ccc(OCc2ccc(C(=O)O)o2)cc1 (stereo not drawn) | ? | nt | 0.411µM | ? | ? | 3.01µM
ClCc1cc2ccccc2nc1Cl | i | i | i | i | i | i
Cc1ccccc1-c1nnc(-c2cccs2)o1 | ? | 20µM | ? | ? | i | 12µM
CN(C(=O)Nc1ccc(Cl)cc1Cl)C1CCCC1 | 4µM | nt | ? | ? | ? | 19µM
Cc1ccc(NC(=O)Cn2c(=O)c(C)nc3ccccc32)cc1 | i | i | i | i | i | i
COc1ccc(CNC(=O)CCCN2C(=O)CCn3nc(-c4cn(C)c5ccccc45)cc32)cc1 | nt | nt | nt | nt | nt | i
CCOC(=O)/C(C#N)=C/c1ccc(-c2ccc(Br)cc2)o1 | nt | i | nt | nt | nt | 6.7µM
COc1ccccc1-c1nc2c(c(SCc3ccc(F)cc3Cl)n1)Cc1c(CO)cnc(C)c1O2 | nt | nt | nt | nt | nt | i
COc1ccc(C(NC(=O)C(C)C)c2ccc3cccnc3c2O)cc1 (stereo not drawn) | i | nt | i | 2.3µM | i | i
Cc1ccccc1NC(=O)Cn1nnc(C(=O)NCCc2ccccc2)c1N | nt | i | nt | nt | nt | i
O=C(NC1CC1)c1ccc(Cn2c(SCc3cccc(F)c3)nc3cccnc32)cc1 | nt | nt | nt | nt | nt | i
CCCc1ccc(-c2ccc(/C=C/C(=O)O)cc2)nc1 | i | i | i | ? | i | 0.536µM
O=C(NCc1cccs1)c1ccc(CSc2nc3cccnc3n2Cc2ccccc2F)cc1 | nt | nt | nt | nt | nt | i
CCOc1cc(/C=C/C(=O)Nc2ccc(C(=O)NCCN(CC)CC)cc2)ccc1OCC(C)C | i | i | i | i | i | i
COc1cc2sc(NC(=O)c3ccco3)nc2cc1Cl | 0.56µM | nt | 2.3µM | ? | 0.71µM | ?
CN(C)c1ccc(/C=C2\SC(N3CCCCC3)=NC2=O)cc1 | i | nt | ? | ? | ? | 0.536µM
Cc1ccc(S(=O)(=O)c2nc(S(C)(=O)=O)sc2N(C)Cc2ccccc2)cc1 | nt | i | nt | nt | nt | i
O=C(NCCN1C(=O)S/C(=C\c2ccc(Cl)c(Cl)c2)C1=O)c1ccc2c(c1)C(=O)N(Cc1ccncc1)C2=O | i | i | i | 9.2µM | i | i
CCCOc1ccc(-c2nc(N3CCN(C)CC3)c3ccccc3n2)cc1 | 3.16µM | nt | ? | ? | ? | 4.78µM
SMILES | Rab9 promoter act | SMN2 splice enh | ELG1 genotoxic | ELG1 DNA repair | NPC1 promoter act | FLuc counter
Cc1ccccc1OCC(=O)Nc1ccc(C(=O)OCc2cc(=O)n3ccsc3n2)cc1 | nt | nt | nt | nt | nt | i
COc1ccc(NC(=O)NC23CC4CC(CC(C4)C2)C3)cc1OC | i | i | i | i | i | ?
COc1cc(SSc2cc(OC)cc([N+](=O)[O-])c2N)c(N)c([N+](=O)[O-])c1 | i | nt | i | i | i | 8.5µM
Cc1ccoc1C(=O)Nc1cccc2ccccc12 | i | nt | ? | ? | i | ?
CCn1c(/N=C/c2ccc(OC)cc2O)nc2ccccc21 | i | nt | i | i | i | 0.953µM
CC(=O)N/C(=C\c1ccccc1)C(=O)OCC(=O)Nc1cc(S(=O)(=O)N(C)C)ccc1C | i | nt | i | i | i | i
O=c1c2cnn(-c3ccccc3)c2nc(-c2cccs2)n1-c1cccc(Cl)c1 | i | i | i | 14.6µM | i | i
Cc1sc2nc[nH]c(=O)c2c1-c1ccc(Cl)cc1 | i | nt | i | i | i | i
Cc1ccc2oc3nc(C)c(C(=O)O)cc3c(=O)c2c1 | 2.24µM | 5.62µM | i | ? | 2.82µM | 13.5µM
Cc1ccc(NC(=O)CSc2ccccc2)cc1S(=O)(=O)N1CCOCC1 | i | nt | i | i | i | i

Screening data (PubChem)
